# Laboratory results reported in PubChem BioAssay AID1159580 (chemical genetic matrix, 2015).
# Values joined by “and” are separate entries in the source; they are usually repeats but may differ in a detail not shown here. Equal entries are not always repeated. Among all 5,500 compounds or so, about 2,000 (36%) were called active. About 18% were inconclusive and are not listed. The list shows a part of the results. Unmarked numbers belong to inactive results. Rule as the data show it: active = normalized growth mostly below about 0.91 (no sharp cut-off); inconclusive = no clear call, values can overlap the other calls; inactive = mostly above about 0.92.
# Assay: chemical genetic growth profiling, strain panel (AID 1159580);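 also: tested at 20 µM; growth read once vehicle control cultures reached saturation at 30 °C; 1 = growth at the plate median or of vehicle wells; lower values mean less growth of the strain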
# Details: S. cerevisiae deletion strains, growth OD
compound,measurement,setting,value
CN[C@@H]1C(O)[C@@H](O[C@@H]2[C@@H](O)[C@H](O[C@H]3OC(CN)=CC[C@H]3N)[C@@H](N)C[C@H]2N)OC[C@]1(C)O (some centres undefined),normalized growth,"locus YAL013W, strain DEP1, hits give low values",1.02
same,normalized growth,"locus YAL021C, strain ccr4, hits give low values",1.01
same,normalized growth,"locus YAL026C, strain drs2, hits give low values",0.99
same,normalized growth,"locus YAL030W, strain snc1, hits give low values",1.01
same,normalized growth,"locus YBL061C, strain skt5, hits give low values",1.01
same,normalized growth,"locus YBR009C, strain hhf1, hits give low values",0.968
same,normalized growth,"locus YBR021W, strain FUR4, hits give low values",1.02
same,normalized growth,"locus YBR023C, strain chs3, hits give low values",1.01
same,normalized growth,"locus YBR171W, strain sec66, hits give low values",1.02
same,normalized growth,"locus YBR229C, strain ROT2, hits give low values",1.02
same,normalized growth,"locus YBR231C, strain swc5, hits give low values",1.02
same,normalized growth,"locus YBR279W, strain paf1, hits give low values",1
same,normalized growth,"locus YCL011C, strain gbp2, hits give low values",1
same,normalized growth,"locus YCL016C, strain dcc1, hits give low values",0.997
same,normalized growth,"locus YCL029C, strain bik1, hits give low values",0.997
same,normalized growth,"locus YCL061C, strain MRC1, hits give low values",1.03
same,normalized growth,"locus YCL069W, strain vba3, hits give low values",1.01
same,normalized growth,"locus YCR088W, strain abp1, hits give low values",1.01
same,normalized growth,"locus YDL005C, strain med2, hits give low values",1.01
same,normalized growth,"locus YDL035C, strain GPR1, hits give low values",1.02
same,normalized growth,"locus YDL040C, strain nat1, hits give low values",1.01
same,normalized growth,"locus YDL074C, strain BRE1, hits give low values",1.08
same,normalized growth,"locus YDL101C, strain DUN1, hits give low values",1.04
same,normalized growth,"locus YDL134C, strain PPH21, hits give low values",1.02
same,normalized growth,"locus YDL185W, strain tfp1, hits give low values",1
same,normalized growth,"locus YDL192W, strain arf1, hits give low values",0.995
same,normalized growth,"locus YDR001C, strain nth1, hits give low values",1.02
same,normalized growth,"locus YDR069C, strain doa4, hits give low values",1.02
same,normalized growth,"locus YDR101C, strain arx1, hits give low values",0.987
same,normalized growth,"locus YDR137W, strain rgp1, hits give low values",0.998
same,normalized growth,"locus YDR150W, strain NUM1, hits give low values",1.02
same,normalized growth,"locus YDR159W, strain sac3, hits give low values",0.989
same,normalized growth,"locus YDR162C, strain NBP2, hits give low values",1.03
same,normalized growth,"locus YDR195W, strain ref2",1.03
same,normalized growth,"locus YDR297W, strain sur2, hits give low values",1.02
same,normalized growth,"locus YDR334W, strain swr1, hits give low values",1.02
same,normalized growth,"locus YDR335W, strain msn5, hits give low values",1.01
same,normalized growth,"locus YDR388W, hits give low values",0.985
same,normalized growth,"locus YDR392W, strain spt3, hits give low values",0.959
same,normalized growth,"locus YDR502C, strain sam2, hits give low values",1.01
same,normalized growth,"locus YEL003W, strain gim4, hits give low values",1.01
same,normalized growth,"locus YEL037C, strain rad23, hits give low values",1.02
same,normalized growth,"locus YEL061C, strain CIN8 (second series), hits give low values",1.02
same,normalized growth,"locus YEL061C, strain CIN8, hits give low values",1.07
same,normalized growth,"locus YER015W, strain faa2, hits give low values",1.02
same,normalized growth,"locus YER016W, strain bim1, hits give low values",0.979
same,normalized growth,"locus YER110C, hits give low values",0.96
same,normalized growth,"locus YER111C, strain swi4, hits give low values",1.02
same,normalized growth,"locus YER155C, strain BEM2 (second series), hits give low values",0.996
same,normalized growth,"locus YER155C, strain BEM2, hits give low values",1
same,normalized growth,"locus YER167W, strain BCK2, hits give low values",1.02
same,normalized growth,"locus YFR010W, strain ubp6, hits give low values",1.03
same,normalized growth,"locus YGL078C, strain dbp3, hits give low values",0.985
same,normalized growth,"locus YGL086W, strain mad1, hits give low values",0.994
same,normalized growth,"locus YGL167C, strain pmr1, hits give low values",1.02
same,normalized growth,"locus YGL173C, strain kem1, hits give low values",1.02
same,normalized growth,"locus YGL227W, strain vid30, hits give low values",1.02
same,normalized growth,"locus YGL240W, strain doc1, hits give low values",1.03
same,normalized growth,"locus YGL248W, strain PDE1, hits give low values",1.03
same,normalized growth,"locus YGL253W, strain hxk2, hits give low values",1
same,normalized growth,"locus YGR078C, strain PAC10, hits give low values",1.03
same,normalized growth,"locus YGR135W, strain pre9, hits give low values",1.01
same,normalized growth,"locus YGR229C, strain SMI1, hits give low values",1.05
same,normalized growth,"locus YGR252W, strain gcn5, hits give low values",0.651 (active)
same,normalized growth,"locus YHR013C, strain ard1, hits give low values",1.01
same,normalized growth,"locus YHR027C, strain rpn1, hits give low values",1
same,normalized growth,"locus YHR030C, strain SLT2, hits give low values",1 and 0.98
same,normalized growth,"locus YHR079C, strain IRE1 (second series), hits give low values",1
same,normalized growth,"locus YHR079C, strain IRE1, hits give low values",0.95
same,normalized growth,"locus YHR129C, strain ARP1, hits give low values",1.02
same,normalized growth,"locus YHR142W, strain chs7, hits give low values",1.02
same,normalized growth,"locus YHR200W, strain rpn10, hits give low values",1
same,normalized growth,"locus YIL066C, strain RNR3, hits give low values",1.02
same,normalized growth,"locus YIL073C, strain SPO22, hits give low values",1.03
same,normalized growth,"locus YIL125W, strain kgd1, hits give low values",1.01
same,normalized growth,"locus YIR030C, strain dcg1, hits give low values",0.995
same,normalized growth,"locus YJL092W, strain hpr5, hits give low values",1.02
same,normalized growth,"locus YJL095W, strain BCK1 (second series), hits give low values",1.01
same,normalized growth,"locus YJL095W, strain BCK1, hits give low values",1.06 and 0.978
same,normalized growth,"locus YJL115W, strain asf1, hits give low values",1.02
same,normalized growth,"locus YJL129C, strain trk1, hits give low values",1.02
same,normalized growth,"locus YJL134W, strain LCB3, hits give low values",1.02
same,normalized growth,"locus YJL154C, strain vps35, hits give low values",1.01
same,normalized growth,"locus YJL164C, strain tpk1, hits give low values",1.01
same,normalized growth,"locus YJL166W, strain qcr8, hits give low values",1.03
same,normalized growth,"locus YJL168C, strain set2, hits give low values",0.997
same,normalized growth,"locus YJL187C, strain SWE1 (second series), hits give low values",1.03
same,normalized growth,"locus YJR043C, strain POL32, hits give low values",1.2 [resistant] (active)
same,normalized growth,"locus YJR066W, strain TOR1, hits give low values",0.96
